High-throughput results from PubChem.
Hits are enriched below; roughly 1.5% of the tested compounds scored in any of these assays.
TLR4 MyD88 comp = inhibitors of human TLR4-MyD88 binding. HeLa CL3-4 TLR4/MyD88 BLA complementation, FRET ratio. inhibition, % at 8.4 µM. 200,000 tested, 0.18% active; in the data active = inhibition above about 25%;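 also: 0% = vehicle and 100% = reference inhibitor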
Target sequence (O00206 whole entry, looked up): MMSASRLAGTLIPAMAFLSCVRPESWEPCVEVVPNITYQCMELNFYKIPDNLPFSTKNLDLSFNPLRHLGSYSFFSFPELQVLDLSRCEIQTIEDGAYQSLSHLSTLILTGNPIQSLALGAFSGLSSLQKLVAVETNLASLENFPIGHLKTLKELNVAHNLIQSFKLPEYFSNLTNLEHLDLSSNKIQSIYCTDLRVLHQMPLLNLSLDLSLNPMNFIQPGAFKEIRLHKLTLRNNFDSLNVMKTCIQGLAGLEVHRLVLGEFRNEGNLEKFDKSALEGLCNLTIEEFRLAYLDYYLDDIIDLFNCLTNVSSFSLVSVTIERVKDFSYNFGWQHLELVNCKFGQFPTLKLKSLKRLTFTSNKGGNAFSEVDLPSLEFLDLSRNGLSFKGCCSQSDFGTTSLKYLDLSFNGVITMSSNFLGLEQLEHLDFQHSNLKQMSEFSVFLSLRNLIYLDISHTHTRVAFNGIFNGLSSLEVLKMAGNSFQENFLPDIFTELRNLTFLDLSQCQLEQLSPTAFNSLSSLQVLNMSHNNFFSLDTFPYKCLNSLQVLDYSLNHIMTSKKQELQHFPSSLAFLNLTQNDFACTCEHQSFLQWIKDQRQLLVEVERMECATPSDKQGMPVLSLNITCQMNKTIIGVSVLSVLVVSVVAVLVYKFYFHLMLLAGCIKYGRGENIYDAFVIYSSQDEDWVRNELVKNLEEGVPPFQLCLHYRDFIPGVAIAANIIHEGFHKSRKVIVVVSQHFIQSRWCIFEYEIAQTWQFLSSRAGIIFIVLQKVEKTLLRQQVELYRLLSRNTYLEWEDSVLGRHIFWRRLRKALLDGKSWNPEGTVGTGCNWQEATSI
Target sequence (Q99836 whole entry, looked up): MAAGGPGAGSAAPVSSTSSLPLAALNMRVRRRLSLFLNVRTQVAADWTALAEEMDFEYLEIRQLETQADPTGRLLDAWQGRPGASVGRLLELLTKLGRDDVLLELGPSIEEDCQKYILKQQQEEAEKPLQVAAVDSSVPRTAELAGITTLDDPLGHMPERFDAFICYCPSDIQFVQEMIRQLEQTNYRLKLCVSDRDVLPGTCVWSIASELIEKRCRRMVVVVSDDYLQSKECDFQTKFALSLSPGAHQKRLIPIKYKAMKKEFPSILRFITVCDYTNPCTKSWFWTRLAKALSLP
Myeloid diff 2 = promotes myeloid progenitor differentiation; ER-HoxA9 myeloid progenitors, lysozyme-GFP differentiation, flow cytometry; calls only at 10 µM; 360,000 tested, 1% active;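 active = normalized GFP-positive differentiation at or above the plate's own cutoff, the solvent-only control mean plus 3 SD; inconclusive = no clear call, values can overlap the other calls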;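 also: cells exposed to compound for four days before flow analysis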
NOD2-RIPK2 inh = blocks binding of human NOD2 to RIPK2; 360,000 tested, 0.38% active; O43353; inhibition, % at 4.98 µM; CHO BLA complementation NOD2-RIPK2, CCF4 ratio; in the data active = inhibition above about 21%;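 also: 0% = vehicle only and 100% = reference blocker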
TLR9-MyD88 block = inhibitors of human TLR9-MyD88 binding; CHO BLA complementation TLR9-MyD88, CCF4 FRET ratio; inhibition, % at 4.98 µM; 340,000 tested, 0.21% active; AID 504734;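 active = inhibition above the mean over all tested compounds plus 3 SD, cut at about 21% in these data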;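 also: 0% = DMSO only wells and 100% = clavulanate BLA inhibitor control wells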
* marks the source's active call; other numbers are inactive results; i = inactive; ? = inconclusive; nt = no result shown; + = active, no number.

SMILES	TLR4 MyD88 comp	Myeloid diff 2	NOD2-RIPK2 inh	TLR9-MyD88 block
CCOC(=O)N1CCN(S(=O)(=O)c2c(C(=O)N3CCCCC3)c(C)n(C)c2C)CC1	nt	+	-16	-9
Cc1nonc1NC(=O)CSc1nc2c(C)cccc2cc1C#N	-4	+	-1	3
Cc1ccc(S(=O)(=O)N2CCC(C(=O)Nc3ccc(S(=O)(=O)N4CCOCC4)cc3)CC2)cc1	nt	i	2	2
Cc1cccc(N2CCN(C(=O)c3cn(C)c(=O)c4c3c3ccccc3n4C)CC2)c1C	10	i	8	-19
C=CCn1c(C)cc(-c2csc(NC)n2)c1C	-6	+	-1	1
O=C(/C(=C(\[O-])c1ccccc1)[n+]1ccc2ccccc2c1)c1ccccc1	12	+	-2	-6
CC(C)(C)c1ccc(CC(=O)N2CCC2(C)C(=O)NS(=O)(=O)c2ccccc2Cl)cc1 (stereo not given)	nt	i	2	nt
O=C(Nc1ccccn1)c1ccc2nc(-c3ccccc3)c(-c3ccccc3)nc2c1	-10	nt	nt	nt
CCOC(=O)Cc1c(-c2cccc(Br)c2)nc2c3ccccc3ccn12	nt	i	-8	nt
CC(=O)NS(=O)(=O)c1ccc(NS(=O)(=O)c2ccc3ccccc3c2)cc1	nt	i	9	3
Cc1cccc(CS(=O)(=O)c2nnc([C@H](Cc3ccccc3)NC(=O)OC(C)(C)C)o2)c1	5	i	65*	11
COc1cccc(/C=N/NC(=O)c2c(-c3ccccc3)noc2C)c1O	6	+	-13	1
O=[N+]([O-])c1cc([N+](=O)[O-])c2nonc2c1Nc1ccc(O)cc1	nt	i	1	-4
Cc1ccc(N2C3=C(C(=O)CC(C)(C)C3)C(c3cn(C)nc3C)C3=C2CC(C)(C)CC3=O)cc1	nt	+	-1	-5
O=C(COC(=O)c1ccc(F)cc1Cl)NC1CC1	nt	i	3	-4
C(=C/c1nccc2c1[nH]c1ccccc12)/c1ccc2c(c1)OCO2	-101	+	-10	-30
CCCCNC(=O)c1cc2c(=O)n3cccc(C)c3nc2n(Cc2ccccc2)c1=N	-36	+	-14	-15
CCOc1ccccc1N1CCN(C(=O)c2ccncc2)CC1	3	nt	8	1
CCn1c(-c2ccccc2)csc1=Nc1ccc(O)cc1	-16	+	4	-1
Oc1ccc(Oc2ccc(Oc3ccc(O)cc3)cc2)cc1	nt	+	-1	-7
C[C@@H]1CN([C@H](C)CO)C(=O)CCCn2cc(nn2)CO[C@H]1CN(C)C(=O)c1ccccc1	nt	i	-11	nt
CCOC(=O)[C@]12CCC=C1N(Cc1ccc(Cl)cc1Cl)C(=O)[C@H](CC(=O)NCCCOC)C2	nt	i	-5	nt
Cc1cc(C(=O)O)c2ccccc2n1	-3	+	-8	-18
O=S(=O)(c1ccc(N2CCCC2)cc1)C(F)(F)F	9	+	-1	-8
CC[C@H](CO)Oc1cc(NCc2cccc(N)c2)c2ncn(C(C)C)c2c1	nt	i	0	nt
SMILES	TLR4 MyD88 comp	Myeloid diff 2	NOD2-RIPK2 inh	TLR9-MyD88 block
O=C1NC[C@H](CCCCN2CCN(CC3CCCCC3)C(=O)C2=O)N(CC2CCCCC2)C1=O	nt	i	4	nt
COCCNC(=O)c1cc(-c2ccc(-c3ccccc3)cc2)nc2ccccc12	nt	+	-3	-19
C=CCC1(O)C(=O)Nc2ccccc21 (stereo not given)	8	i	-10	-2
COc1cc2c(cc1OC)-c1cc(OCCN3CCOCC3)nc(=O)n1CC2	2	+	10	-5
CCCCN(CCCC)S(=O)(=O)c1ccc(NS(=O)(=O)c2ccc(NC(C)=O)cc2)cc1	2	i	-9	0
CS(=O)(=O)/C(C#N)=C/c1cccn1S(=O)(=O)c1cccc2ccccc12	nt	i	-4	nt
O=[N+]([O-])c1ccc(-[n+]2ccc3ccccc3c2)c([N+](=O)[O-])c1	nt	+	1	4
CCN1CCN(CC(=O)Nc2cc3c(cc2C(C)=O)OCO3)CC1	-9	i	0	-7
COc1cc(NC(C)CCCN)c2nc(C)ccc2c1Oc1ccc(F)cc1 (stereo not given)	nt	i	3	2
Cc1ccc(S(C)=O)cc1-n1c(=O)n(Cc2ccccc2)c(=O)c2[nH]cnc21 (stereo not given)	nt	+	-5	3
O=[N+]([O-])c1c(NCCO)cc(N2CCCCCC2)c2nonc12	nt	i	-7	-2
Cc1cccc(-n2ncc3c(NCc4ccccc4)ncnc32)c1	1	+	7	-2
CCOC(=O)c1c(C)[nH]c(C(=O)/C(C#N)=C/c2ccc(OCC)cc2)c1C	2	+	-5	-7
COc1ccc(CCNC(=O)c2ccc(F)c(S(=O)(=O)N3CCCCC3)c2)cc1	nt	i	-7	-8
COc1ccc(C(=O)/C=C/c2ccc(O)cc2)c(O)c1CC=C(C)C	-6	i	3	5
